Assay in all cases: growth (OD600 after 10 h); higher = more growth (less inhibition)
Assay [1] has as its system E. coli TESEC Alr+ wild-type control. To be noted: compound 0.1 mM; raw OD600 reference: median of DMSO wells 0.241, cell-free background 0.041. How it is done: (§1)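 TESEC Mtb Alr E. coli, or the Alr+ wild-type control, in 384-well plates with Prestwick library compounds at 0.1 mM and 1% DMSO, across arabinose induction levels of 1E3 to 1E7 nM. Growth is read as OD600 after 10 h at 37 °C in triplicate biological replicates.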

For assay [2], the system named is E. coli TESEC Mtb Alr. To be noted: compound 0.1 mM. How it is done:
as §1

The subject of a further assay is E. coli TESEC Mtb Asd. To be noted: compound 0.1 mM. How it is done:
(§2)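 TESEC E. coli strains in which the native enzyme is deleted and replaced by arabinose-inducible Mtb Asd, DapB, CysH or TrpD, each grown in its selective medium. Strains were screened against the Prestwick library at 0.1 mM and 1% DMSO in 384-well format at low and high arabinose induction. Growth is read as OD600 after 10 h in triplicate.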

The subject of a further assay is E. coli TESEC Mtb DapB. To be noted: compound 0.1 mM. How it is done: as §2
Assay [3] relates to E. coli TESEC Alr+ wild-type control. To be noted: compound 0.1 mM; raw OD600 reference: median of DMSO wells 0.49, cell-free background 0.052. How it is done:
(§3)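 TESEC Mtb Alr E. coli (ΔaraC ΔtolC ΔentC Δalr ΔdadX, arabinose-inducible Mtb Alr) or the Alr+ wild-type control strain, grown in defined M9-fructose medium without D-alanine in 96-well plates with Prestwick library compounds at 0.1 mM and 1% DMSO. Low Alr induction is 0.1 µM arabinose and high induction is 10 mM arabinose.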

Assay [4] relates to E. coli TESEC Mtb Alr. To be noted: compound 0.1 mM. On the procedure: as §3
This is another data set of the same source.

[5] abbreviates: arabinose 1000 nM, raw OD600 reference: median of DMSO wells 0.294, cell-free background 0.041.
[6] abbreviates: arabinose 10000 nM, raw OD600 reference: median of DMSO wells 0.264, cell-free background 0.041.
The mark [7] stands for this setting: arabinose 100000 nM, raw OD600 reference: median of DMSO wells 0.201, cell-free background 0.041.
The mark [8] stands for this setting: arabinose 1000000 nM, raw OD600 reference: median of DMSO wells 0.193, cell-free background 0.041.
Where [9] appears, read: arabinose 10000000 nM, raw OD600 reference: median of DMSO wells 0.146, cell-free background 0.041.
Where [10] appears, read: arabinose induction (level): High, raw OD600 reference: median of DMSO wells 0.331, cell-free background 0.041.
Where [11] appears, read: arabinose induction (level): Low, raw OD600 reference: median of DMSO wells 0.417, cell-free background 0.041.
Where [12] appears, read: arabinose induction (level): High, raw OD600 reference: median of DMSO wells […], cell-free background 0.041.
The mark [13] stands for this setting: arabinose induction (level): Low, raw OD600 reference: median of DMSO wells 0.227, cell-free background 0.041.
[14] abbreviates: arabinose 100 nM, raw OD600 reference: median of DMSO wells 0.413, cell-free background 0.052.
Where [15] appears, read: arabinose 10000000 nM, raw OD600 reference: median of DMSO wells […], cell-free background 0.052.

Counter-ions that a name gives are not always drawn. ± gives the standard deviation of the averaged measurements.

`Nc1ccc(S(=O)(=O)NC(=O)c2ccccc2)cc1` [Sulfabenzamide]: the growth is 0.256 ± 0.012 in assay [1]; 0.321 ± 0.023 in the assay with E. coli TESEC Mtb Alr [2] (setting [5]); 0.254 ± 0.005 in the assay on E. coli TESEC Mtb Alr [2] (setting [6]); 0.221 ± 0.022 in the assay with E. coli TESEC Mtb Alr [2] (setting [7]); 0.172 ± 0.0025 in the assay with E. coli TESEC Mtb Alr [2] (setting [8]); 0.156 ± 0.0061 with E. coli TESEC Mtb Alr [2] (setting [9]). Also, the growth in the assay on E. coli TESEC Mtb Asd (setting [10]) worked out at 0.402 ± 0.12; with E. coli TESEC Mtb Asd (setting [11]), 0.409 ± 0.033; in the assay on E. coli TESEC Mtb DapB (setting [12]), 0.221 ± 0.016; in the assay on E. coli TESEC Mtb DapB (setting [13]) it was 0.245 ± 0.018; in assay [3], 0.43 ± 0.0081; with E. coli TESEC Mtb Alr [4] (setting [14]) it was 0.4062 ± 0.0031. In addition, in the assay with E. coli TESEC Mtb Alr [4] (setting [15]), the growth was determined as 0.334 ± 0.025.

Turning to `CNCCCC1c2ccccc2C=Cc2ccccc21` [Protriptyline hydrochloride], the growth in assay [1] is 0.177 ± 0.013; in the assay with E. coli TESEC Mtb Alr [2] (setting [5]), 0.219 ± 0.0041; in the assay with E. coli TESEC Mtb Alr [2] (setting [6]) it was 0.256 ± 0.018; in the assay on E. coli TESEC Mtb Alr [2] (setting [7]), 0.157 ± 0.0029; in the assay with E. coli TESEC Mtb Alr [2] (setting [8]), 0.12 ± 0.0051; in the assay with E. coli TESEC Mtb Alr [2] (setting [9]), 0.137 ± 0.0036. Further, the growth was 0.153 ± 0.0035 with E. coli TESEC Mtb Asd (setting [10]); 0.263 ± 0.058 in the assay with E. coli TESEC Mtb Asd (setting [11]); 0.164 ± 0.039 in the assay on E. coli TESEC Mtb DapB (setting [12]); 0.21 ± 0.011 in the assay with E. coli TESEC Mtb DapB (setting [13]); 0.558 ± 0.023 in assay [3]; 0.402 ± 0.013 in the assay on E. coli TESEC Mtb Alr [4] (setting [14]). The molecule further came in with a growth with E. coli TESEC Mtb Alr [4] (setting [15]) of 0.313 ± 0.018.

Turning to `Fc1ccc(C(c2ccc(F)cc2)N2CCN(C/C=C/c3ccccc3)CC2)cc1` [Flunarizine dihydrochloride], the growth in assay [1] was 0.0778 ± 0.012; in the assay with E. coli TESEC Mtb Alr [2] (setting [5]), 0.11 ± 0.019; in the assay with E. coli TESEC Mtb Alr [2] (setting [6]), 0.0787 ± 0.0024; in the assay with E. coli TESEC Mtb Alr [2] (setting [7]), 0.116 ± 0.012; in the assay with E. coli TESEC Mtb Alr [2] (setting [8]) it was 0.0591 ± 0.0018; with E. coli TESEC Mtb Alr [2] (setting [9]), 0.0509 ± 0.0027. Moreover, the growth with E. coli TESEC Mtb Asd (setting [10]) turned out to be 0.0843 ± 0.013; in the assay with E. coli TESEC Mtb Asd (setting [11]) it was 0.056 ± 0.0016; in the assay with E. coli TESEC Mtb DapB (setting [12]), 0.0896 ± 0.0018; with E. coli TESEC Mtb DapB (setting [13]), 0.163 ± 0.065; in assay [3], 0.234 ± 0.0076; in the assay with E. coli TESEC Mtb Alr [4] (setting [14]) it was 0.318 ± 0.037. Also, in the assay on E. coli TESEC Mtb Alr [4] (setting [15]), the growth turned out to be 0.128 ± 0.014.

In the case of `CC(=O)O[C@]1(C(C)=O)CC[C@H]2[C@@H]3C=C(C)C4=CC(=O)CC[C@]4(C)[C@H]3CC[C@@]21C` [Megestrol acetate], the growth is 0.206 ± 0.022 in assay [1]; 0.285 ± 0.024 with E. coli TESEC Mtb Alr [2] (setting [5]); 0.266 ± 0.013 in the assay on E. coli TESEC Mtb Alr [2] (setting [6]); 0.16 ± 0.003 with E. coli TESEC Mtb Alr [2] (setting [7]); 0.164 ± 0.0052 with E. coli TESEC Mtb Alr [2] (setting [8]); 0.163 ± 0.016 in the assay with E. coli TESEC Mtb Alr [2] (setting [9]). Also, the growth was determined as 0.441 ± 0.041 in the assay with E. coli TESEC Mtb Asd (setting [10]); 0.46 ± 0.026 in the assay on E. coli TESEC Mtb Asd (setting [11]); 0.2058 ± 0.0013 with E. coli TESEC Mtb DapB (setting [12]); 0.248 ± 0.034 in the assay on E. coli TESEC Mtb DapB (setting [13]); 0.212 ± 0.22 in assay [3]; 0.291 ± 0.12 with E. coli TESEC Mtb Alr [4] (setting [14]). The molecule further returned a growth with E. coli TESEC Mtb Alr [4] (setting [15]) of 0.302 ± 0.041.

The values above are taken from the supplement of paper PMC9262897, “Low-cost anti-mycobacterial drug discovery using engineered E. coli” (Nature Communications, 2022).
